Here are results for ten compounds from PubChem BioAssay.

The nature of test [1]: binders of probe aFSTL3 on microarray, primary screen, stem cell growth factor project, biochemical, small-molecule microarray, fluorescence 635/667 (AID 1064).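 Note: measures binding of the biotinylated anti-FSTL3 antibody to printed compounds.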 Particulars: higher = more signal.
Test [2] can be described thus: binders from COS7 lysate, DM2A8 probe, primary screen, torsin A project, cell lysate, small-molecule microarray, fluorescence 635/667 (AID 1065). Particulars: higher = more signal, COS7 lysate expressing mutant human TOR1A.
A short description of test [3]: binders of probe aFGF2 on microarray, primary screen, stem cell growth factor project, biochemical, small-molecule microarray, fluorescence 635/667 (AID 1067).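 Note: measures binding of biotinylated aFGF2 protein to printed compounds on slides; z-score merges feature fluorescence and signal-to-noise across triplicate slides.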 Particulars: higher = more signal.
Test [4] in a line: binders of probe aFGF10 on microarray, primary screen, stem cell growth factor project, biochemical, small-molecule microarray, fluorescence 635/667 (AID 1071).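 Note: score merges 667 nm spot intensity and signal to noise from triplicate slides.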 Particulars: higher = more signal.
Test [5] addresses Neurogenic locus notch homolog protein 2 (Homo sapiens) (UniProt Q04721). In words: Notch2 binders on small-molecule microarrays, primary screen, biochemical, small-molecule microarray, 635 nm fluorescence, stem cell growth factors (AID 1073). Particulars: Notch2 binding, higher = more signal.
Test [6] deals with Pro-neuregulin-1, membrane-bound isoform (Homo sapiens) (UniProt Q02297). Kind of test: NRG1 binders on small-molecule microarrays, primary screen, psychiatric disease protein project, biochemical, small-molecule microarray, fluorescence 635/667 (AID 1075).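 Note: score combines 667 nm spot fluorescence with signal to noise.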 Particulars: NRG1 binding, 635 nm fluorescence, higher = more signal.
For test [7], the system named is Neuregulin-1 EGF-like domain. Kind of test: binders of neuregulin-1 EGF-like domain, primary screen, biochemical, small-molecule microarray, 635 nm fluorescence (AID 1081).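 Note: binding of the protein to compounds printed on small-molecule microarray slides.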 The note with it: small-molecule microarray binding, higher = more signal.
A short description of test [8]: FRG1 promoter luciferase signal modulators, primary screen, FRG1 inhibition for FSHD, cell-based, C2C12 myotubes, firefly/Renilla luciferase, luminescence (AID 1084). The note with it: higher = more signal, called active from +8 up or from −8 down.
Test [9] is described as follows: binders of probe aFST on microarray, primary screen, stem cell growth factor project, biochemical, small-molecule microarray, fluorescence 635/667 (AID 1086).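 Note: score merges 667 nm fluorescence with signal-to-noise of each printed compound spot.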 The note with it: higher = more signal.
A short description of test [10]: binders of probe aHhip on microarray, primary screen, stem cell growth factor project, biochemical, small-molecule microarray, fluorescence 635/667 (AID 1087).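 Note: score merges spot fluorescence at 667nm with spot signal to noise ratio.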 The note with it: higher = more signal.
The test system of test [11] is PRMT1 (protein arginine N-methyltransferase 1). Kind of test: PRMT1 binders on small-molecule microarrays, primary screen, biochemical, small-molecule microarray, 635 nm fluorescence (AID 1088).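 Note: binding of Prmt1 protein to compounds spotted on small-molecule microarray slides.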 The note with it: small-molecule microarray binding, higher = more signal.
The nature of test [12]: yeast growth modulation, basal conditions, primary screen, YJM789 clinical isolate, OD600, 24 h (AID 1089).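 Note: growth of clinical yeast isolate S. cerevisiae YJM 789 seeded 1000 cells per well; test concentration not given here.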 The note with it: S. cerevisiae YJM789 growth, higher = more signal, called active from +8 up or from −8 down.
A short description of test [13]: fission yeast growth modulation, primary screen, strain 972, OD600, 24 h, no modulator (AID 1090).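 Note: basal condition with compound alone and no growth modifier present; test concentration not given here.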 Particulars: S. pombe 972 growth, higher = more signal, called active from +8 up or from −8 down.
Test [14] can be described thus: S. cerevisiae growth modulation with rapamycin, primary screen, strain BY4716, OD600, 96 h (AID 1091). Note: test concentration not given here. Particulars: higher = more signal, called active from +8 up or from −8 down.
The target in test [15] is Torsin-1A-interacting protein 2 (Homo sapiens) (UniProt Q8NFQ8). In words: LULL1 binders on small-molecule microarray, primary screen, cell lysate, human LULL1 lysate, 635/667 nm fluorescence (AID 1092).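 Note: probe is lysate of COS7 cells overexpressing human LULL1; score merges per-feature 667 nm fluorescence with signal-to-noise.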 Particulars: hLULL1 lysate binding, 635 nm fluorescence, higher = more signal.
Test [16] in a line: E. coli growth modulation, two-sided OD650, primary screen, E. coli filamentation project, strain DRC41, 24 h (AID 1093).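 Note: MC1000 strain lacking acrAB efflux and sulA so SOS filamentation is blocked; test concentration not given here.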 Particulars: OD650, 24 h, higher = more signal, called active from +8 up or from −8 down.
Test [17] in a line: small-molecule microarray binders of probe aLefty2, primary screen, biochemical, biotinylated probe, 635/667 nm fluorescence (AID 1094).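 Note: score merges spot fluorescence near 667 nm with spot signal-to-noise ratio.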 Particulars: higher = more signal.
The subject of test [18] is Noggin (protein binding on small-molecule microarray). Kind of test: Noggin binders on small-molecule microarray, primary screen, biochemical, 635/667 nm fluorescence (AID 1095).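 Note: score merges 667 nm feature fluorescence with signal to noise over triplicate slides.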 The note with it: 635 nm fluorescence, higher = more signal.
In test [19] the target is Neurogenic locus notch homolog protein 3 (Homo sapiens) (UniProt Q9UM47). In words: NOTCH3 binders on small-molecule microarray, primary screen, biochemical, 635/667 nm fluorescence (AID 1096). Particulars: NOTCH3 binding, 635 nm fluorescence, higher = more signal.
The nature of test [20]: small-molecule microarray binders of probe aEGFR, primary screen, biochemical, biotinylated probe, 635/667 nm fluorescence (AID 1097).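 Note: probe is a biotinylated anti-EGFR antibody binding compounds printed on slides; score combines fluorescence near 667 nm and signal to noise of each spot.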 Particulars: higher = more signal.

SMILES strings stand for the structures. Calls of active or inactive are those of the source.

Chain of Torsin-1A-interacting protein 2 (Homo sapiens) (Q8NFQ8 whole entry, looked up): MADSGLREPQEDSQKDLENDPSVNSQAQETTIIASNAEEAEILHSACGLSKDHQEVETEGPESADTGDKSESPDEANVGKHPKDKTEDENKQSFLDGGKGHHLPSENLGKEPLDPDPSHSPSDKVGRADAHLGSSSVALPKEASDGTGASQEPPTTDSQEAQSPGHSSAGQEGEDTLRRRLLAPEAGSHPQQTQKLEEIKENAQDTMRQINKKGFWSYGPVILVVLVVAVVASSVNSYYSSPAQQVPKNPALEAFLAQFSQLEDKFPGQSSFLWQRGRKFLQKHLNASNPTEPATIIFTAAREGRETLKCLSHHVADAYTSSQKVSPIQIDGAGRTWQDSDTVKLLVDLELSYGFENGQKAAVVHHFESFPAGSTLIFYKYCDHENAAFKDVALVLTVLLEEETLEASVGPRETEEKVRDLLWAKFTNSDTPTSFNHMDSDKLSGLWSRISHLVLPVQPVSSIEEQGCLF
Chain of Neurogenic locus notch homolog protein 2 (Homo sapiens) (Q04721 whole entry, looked up, canonical isoform): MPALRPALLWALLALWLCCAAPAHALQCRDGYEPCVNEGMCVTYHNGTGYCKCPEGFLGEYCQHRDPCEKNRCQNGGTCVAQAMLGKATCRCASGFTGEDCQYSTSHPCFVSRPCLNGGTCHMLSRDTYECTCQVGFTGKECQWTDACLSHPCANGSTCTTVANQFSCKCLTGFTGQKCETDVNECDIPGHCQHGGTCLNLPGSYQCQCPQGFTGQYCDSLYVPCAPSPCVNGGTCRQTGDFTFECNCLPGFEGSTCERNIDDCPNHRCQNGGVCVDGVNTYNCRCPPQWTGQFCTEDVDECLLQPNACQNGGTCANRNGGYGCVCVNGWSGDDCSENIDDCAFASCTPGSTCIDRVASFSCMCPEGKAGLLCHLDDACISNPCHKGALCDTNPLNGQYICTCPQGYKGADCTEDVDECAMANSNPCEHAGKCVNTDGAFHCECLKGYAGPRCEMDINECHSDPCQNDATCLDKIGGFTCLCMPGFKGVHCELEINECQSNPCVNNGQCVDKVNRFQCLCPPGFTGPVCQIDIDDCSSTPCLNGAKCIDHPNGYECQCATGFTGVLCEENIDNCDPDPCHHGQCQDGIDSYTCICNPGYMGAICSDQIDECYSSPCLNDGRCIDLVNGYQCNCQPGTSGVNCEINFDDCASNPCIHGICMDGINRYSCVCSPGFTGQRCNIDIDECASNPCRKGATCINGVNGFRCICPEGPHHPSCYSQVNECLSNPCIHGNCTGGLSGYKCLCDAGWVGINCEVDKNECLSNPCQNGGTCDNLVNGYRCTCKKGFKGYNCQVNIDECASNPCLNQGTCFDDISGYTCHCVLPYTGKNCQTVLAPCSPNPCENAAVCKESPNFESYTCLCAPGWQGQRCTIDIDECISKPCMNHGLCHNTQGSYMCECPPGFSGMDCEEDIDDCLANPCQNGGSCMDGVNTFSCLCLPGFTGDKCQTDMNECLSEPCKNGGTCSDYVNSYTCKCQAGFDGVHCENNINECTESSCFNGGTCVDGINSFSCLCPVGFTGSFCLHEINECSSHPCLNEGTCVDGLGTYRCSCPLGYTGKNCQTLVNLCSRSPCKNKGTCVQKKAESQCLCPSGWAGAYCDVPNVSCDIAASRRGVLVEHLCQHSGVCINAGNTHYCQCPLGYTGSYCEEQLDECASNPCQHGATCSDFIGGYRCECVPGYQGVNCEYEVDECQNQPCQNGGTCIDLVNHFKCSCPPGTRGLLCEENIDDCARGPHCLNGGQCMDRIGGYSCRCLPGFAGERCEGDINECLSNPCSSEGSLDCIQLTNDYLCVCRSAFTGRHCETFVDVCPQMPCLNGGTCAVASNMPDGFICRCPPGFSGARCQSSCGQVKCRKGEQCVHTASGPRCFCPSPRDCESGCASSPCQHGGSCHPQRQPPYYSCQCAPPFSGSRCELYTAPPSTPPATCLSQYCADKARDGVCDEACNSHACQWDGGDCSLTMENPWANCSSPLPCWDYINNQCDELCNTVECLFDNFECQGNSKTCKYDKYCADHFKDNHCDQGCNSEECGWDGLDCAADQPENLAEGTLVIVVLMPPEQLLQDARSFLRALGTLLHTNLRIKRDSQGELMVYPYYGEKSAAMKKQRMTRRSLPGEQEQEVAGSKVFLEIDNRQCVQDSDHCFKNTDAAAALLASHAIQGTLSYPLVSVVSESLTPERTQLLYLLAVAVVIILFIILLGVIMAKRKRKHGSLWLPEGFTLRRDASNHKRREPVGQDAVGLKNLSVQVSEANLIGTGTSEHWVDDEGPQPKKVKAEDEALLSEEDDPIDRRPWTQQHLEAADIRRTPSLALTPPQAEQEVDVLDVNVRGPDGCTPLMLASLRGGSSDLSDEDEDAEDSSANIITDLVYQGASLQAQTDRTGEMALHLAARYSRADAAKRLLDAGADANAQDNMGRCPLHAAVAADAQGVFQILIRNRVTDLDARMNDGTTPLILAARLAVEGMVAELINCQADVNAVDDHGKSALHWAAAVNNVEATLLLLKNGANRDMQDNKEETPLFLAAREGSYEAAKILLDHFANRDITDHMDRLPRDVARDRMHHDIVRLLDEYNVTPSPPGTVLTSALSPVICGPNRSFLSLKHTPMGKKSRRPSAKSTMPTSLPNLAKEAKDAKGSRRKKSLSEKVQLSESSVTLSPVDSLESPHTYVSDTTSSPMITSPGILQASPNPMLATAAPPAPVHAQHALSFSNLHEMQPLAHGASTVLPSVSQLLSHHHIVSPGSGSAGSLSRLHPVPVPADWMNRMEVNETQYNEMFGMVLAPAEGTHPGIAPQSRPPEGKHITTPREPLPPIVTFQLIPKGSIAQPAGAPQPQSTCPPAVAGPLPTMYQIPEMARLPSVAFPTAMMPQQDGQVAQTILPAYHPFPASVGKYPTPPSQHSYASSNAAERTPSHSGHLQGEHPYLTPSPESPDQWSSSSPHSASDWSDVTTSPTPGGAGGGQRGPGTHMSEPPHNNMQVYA
Chain of Pro-neuregulin-1, membrane-bound isoform (Homo sapiens) (Q02297 whole entry, looked up, the tested form may be a part, canonical isoform): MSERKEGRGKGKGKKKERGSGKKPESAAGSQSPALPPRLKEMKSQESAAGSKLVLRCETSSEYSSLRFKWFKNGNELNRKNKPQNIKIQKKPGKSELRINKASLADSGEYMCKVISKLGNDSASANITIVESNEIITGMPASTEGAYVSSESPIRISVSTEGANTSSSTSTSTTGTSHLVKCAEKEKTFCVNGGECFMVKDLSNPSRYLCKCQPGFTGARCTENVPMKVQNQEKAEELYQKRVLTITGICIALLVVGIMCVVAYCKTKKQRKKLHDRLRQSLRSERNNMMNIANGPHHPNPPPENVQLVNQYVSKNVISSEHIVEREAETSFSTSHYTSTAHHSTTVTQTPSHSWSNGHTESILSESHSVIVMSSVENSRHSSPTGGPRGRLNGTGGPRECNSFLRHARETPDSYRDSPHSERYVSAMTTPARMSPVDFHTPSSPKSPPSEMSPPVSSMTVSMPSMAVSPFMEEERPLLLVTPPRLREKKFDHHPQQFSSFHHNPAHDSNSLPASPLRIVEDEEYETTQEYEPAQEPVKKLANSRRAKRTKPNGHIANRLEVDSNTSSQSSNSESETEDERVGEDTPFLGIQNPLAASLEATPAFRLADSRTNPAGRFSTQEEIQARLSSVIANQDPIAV

In the case of `O=C1OCC=C[C@H]2OC34C=CCN(CCN5CCOCC5)C(=O)[C@H]3N(CCCCCO)C(=O)[C@@H]4[C@@H]12` (stereo not given in full), the composite z-score in [1] was -0.099; in test [2], 0.298; in test [3] it was -0.128; in [4] it was -0.191; in [5] it was 0.0385; in test [6], -0.0529. Also, the composite z-score in test [7] is 1.43; in [9], -0.452; in test [10], -0.236; in test [11], -0.0623; in test [15], 2.22; in [17], -0.0282. The composite z-score in test [18] is 0.0316; in [19], -0.255; in [20] it was -0.0831. Also, the z-score is 0.401 (inactive) in test [8]; -1 (inactive) in test [12]; -0.586 (inactive) in [13]; -0.406 (inactive) in [14]; -0.0128 (inactive) in test [16].

As to `C=C(CCCC)/C(=C/C[C@H](OC(=O)c1ccncc1)c1ccc(CO)o1)c1cc(C(=O)OC)ccc1OC`, the composite z-score in test [1] was -0.293; in test [2] it was 1.83; in test [3], -0.116; in test [4], 0.418; in [5] it was 0.822; in test [6], 1.01. Moreover, the composite z-score in test [7] is 1.26; in test [9] it was 0.381; in test [10] it was 0.0722; in test [11] it was 1.56; in [15] it was 2.12; in test [17] it was 0.0123. For the same compound, the figures for the composite z-score in test [18], in test [19] and in [20] were 1, 1.13 and -0.0056, respectively. In addition, the z-score in test [8] is -0.906 (inactive); in [12], -0.0643 (inactive); in [13], -1.65 (inactive); in [14], -0.57 (inactive); in test [16], 0.171 (inactive).

As to `CC(C)C[C@@H]1NC(=O)[C@@H]2C[C@H](C(=O)NCCCC[N+](C)(C)C)[C@H](c3cccc(OCCO)c3)N2C1=O`, the composite z-score in test [1] is 0.157; in [2], 1.09; in test [3], -0.0784; in test [4], -0.0155; in [5] it was -0.884; in [6], 1.05. For the same compound, the composite z-score was 1.12 in test [7]; 0.496 in test [9]; 0.595 in test [10]; 1.31 in test [11]; 0.622 in test [15]; -0.0123 in [17]. In addition, the composite z-score was 1.84 in test [18], 1.04 in test [19] and -0.0069 in test [20]. Also, the z-score was 0.14 (inactive) in test [8]; 1.14 (inactive) in [12]; 0.936 (inactive) in test [13]; -0.567 (inactive) in [14]; -0.329 (inactive) in [16].

Turning to `CC(C)=CCCC(C)=CC(O)C1C=CC2C(=O)N(c3ccccc3)C(=O)C2N1Nc1ccc([N+](=O)[O-])cc1` (stereo not given), the composite z-score in [1] is -0.265; in test [2], 0.148; in [3], 0.0159; in test [4] it was 0.344; in test [5], 1.59; in test [6], 1.64. The composite z-score was 1.28 in [7]; 0.852 in test [9]; -0.0237 in test [10]; 1.52 in test [11]; 3.8 in test [15]; 0.0634 in test [17]. Also, the composite z-score in [18] is -0.14; in [19], 1.12; in test [20], 0.0466. Moreover, the z-score was -1.01 (inactive) in test [8]; -0.706 (inactive) in [12]; -0.589 (inactive) in test [13]; 8.22 (active) in [14]; -0.867 (inactive) in test [16].

Turning to `O=[N+]([O-])c1ccc(C[n+]2ccc(-c3ccc(CO)cc3)cc2)o1`, the composite z-score was -0.217 in [1]; 0.239 in test [2]; -0.0266 in test [3]; 0.165 in test [4]; 1.29 in test [5]; 1.52 in [6]. Besides, the composite z-score in test [7] was 0.373; in [9] it was 0.273; in [10], 0.0373; in test [11], 1.47; in [15], 1.71; in test [17], -0.129. Moreover, the composite z-score in [18] is 0.526; in test [19], 1.16; in [20] it was -0.0703. For the same compound, the z-score in test [8] was -0.721 (inactive); in [12], -0.612 (inactive); in test [13] it was -15.5 (active); in test [14] it was 0.196 (inactive); in test [16] it was -0.818 (inactive).

As to `COc1cc(C(O)C2C=CC3C(=O)NC(=O)C3N2Nc2ccc(Cl)cc2Cl)cc(OC)c1OC` (stereo not given), the composite z-score in test [1] is 0.223; in [2], -1.1; in test [3], 0.0461; in [4], 0.476; in test [5], 1.63; in test [6] it was 1.72. For the same compound, the composite z-score in [7] turned out to be 1.21; in test [9] it was 1.7; in [10], 0.203; in [11] it was 1.18; in test [15], 3.27; in test [17], 0.162. Also, the results for the composite z-score in test [18], in test [19] and in [20] were 0.049, 1.09 and 0.114, respectively. Further, the z-score is 1.15 (inactive) in test [8]; -12.3 (active) in [12]; -1.57 (inactive) in test [13]; 0.27 (inactive) in test [14]; -0.66 (inactive) in test [16].

On to `C=C(COC)C(=O)CC[C@H](OC(=O)c1ccccc1-c1ccccc1C(=O)O)c1ccc(OCCO)cc1`, for which the composite z-score in [1] is -0.249; in [2] it was 1.42; in [3] it was -0.0729; in test [4], 0.512; in test [5], -0.0342; in [6], 1.09. The composite z-score in [7] is 1.11; in test [9], 0.347; in [10], -0.236; in test [11], 1.55; in [15], 0.75; in [17] it was -0.117. The composite z-score in test [18] is 1.52; in test [19], 0.615; in [20], -0.111. Besides, the z-score was 0.552 (inactive) in test [8]; -1.73 (inactive) in test [12]; -0.613 (inactive) in test [13]; -0.509 (inactive) in [14]; 0.802 (inactive) in test [16].

Regarding `COCCCNC(=O)[C@@]1(Cc2ccccc2)COC(c2ccc(OCCCO)cc2)=N1`, the composite z-score in [1] was 0.0674; in test [2], -0.321; in [3] it was -0.0745; in test [4] it was 0.821; in [5] it was 0.694; in test [6] it was 1.77. Also, the composite z-score in [7] was 0.99; in test [9] it was 0.696; in test [10] it was -0.135; in test [11] it was 1.49; in test [15], 3.55; in test [17], 0.0634. Further, the composite z-score in [18] was -0.233; in test [19], 0.117; in test [20] it was -0.0828. Further, the z-score in [8] is -1.02 (inactive); in [12], -1.29 (inactive); in [13], -1.98 (inactive); in test [14], -1.27 (inactive); in test [16], 1.47 (inactive).

Turning to `C[N+](C)(C)CCCCCCNC(=O)[C@H]1C[C@H]2C(=O)N3CCC[C@H]3C(=O)N2[C@H]1c1cccc(OCCO)c1`, the composite z-score was -0.238 in test [1]; 2.05 in [2]; 0.0111 in test [3]; 0.573 in test [4]; 0.761 in test [5]; 0.577 in test [6]. Further, the composite z-score in test [7] worked out at 1.42; in test [9], 0.301; in [10], 0.154; in [11], 1.3; in test [15], 3.24; in [17], 0.05. Further, the composite z-score came out at 0.666 in [18], 1.08 in test [19] and 0.153 in test [20]. Further, the z-score in test [8] was 4.55 (inactive); in test [12], -0.811 (inactive); in [13], -0.486 (inactive); in test [14], 0.0309 (inactive); in [16], -0.64 (inactive).

Regarding `CCCCCCC#C[Si](O[C@H](c1ccccc1)c1cn(Cc2cccc(Cl)c2)nn1)(C(C)C)C(C)C`, the composite z-score in test [1] is -0.194; in test [2], 0.485; in test [3], -0.161; in test [4], 0.238; in test [5], 0.631; in [6], 0.485. Moreover, the composite z-score in [7] was 0.382; in [9], -0.0431; in test [10] it was -0.0994; in test [11], 1; in test [15] it was 0.416; in [17] it was -0.0719. In addition, the composite z-score in test [18] was 0.255; in test [19], 0.487; in test [20] it was -0.0828. The z-score in [8] is -0.891 (inactive); in [12], -0.381 (inactive); in test [13], 0.403 (inactive); in test [14] it was -0.162 (inactive); in test [16], 1.12 (inactive).
